Reference: PubChem BioAssay (EPA / NIEHS)
Inconclusive results are not listed. Active and inactive are the calls of the source. The calls were made as follows: active = hit-call score of the fitted dose curve at least 0.9, where 1 is the maximum; inconclusive = response in the unintended direction; inactive = score below 0.9.

Assay: CCTE_Mundy_HCI_iCellGluta_NOG_NeuriteCount: CCTE's Neurite Outgrowth Assay in iCellGluta cells for Neurite Count, Mundy Lab (AID 2284342);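 also: chemical exposure about 48 hours starting 2 hours after plating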
Description: CCTE_Mundy_HCI_iCellGluta_NOG is a multiplexed, cell-based-readout assay that uses iCell GlutaNeurons from FUJIFILM Cellular Dynamics, Inc. (FCDI), human glutamatergic enriched neurons derived from induced pluripotent stem (iPS) cells, with measurements taken at 50.33 hours after chemical dosing in a microplate: 96-well plate.CCTE_Mundy_HCI_iCellGluta_NOG_NeuriteCount is one of four components of the CCTE_Mundy_HCI_iCellGluta_NOG assay. It measures neurite outgrowth related to number of neurites using High Content Imaging of fluorescently labelled markers.Data from the assay component CCTE_Mundy_HCI_iCellGluta_NOG_NeuriteCount was analyzed at the endpoint CCTE_Mundy_HCI_iCellGluta_NOG_NeuriteCount in the positive analysis fitting direction relative to DMSO as the negative control and baseline of activity. Using a type of morphology reporter, loss-of-signal activity can be used to understand developmental effects.
Exposure starts 2 hours post-plating by adding 10 ul of the working solution to 90 ul of media in the wells for a 1/10 dilution. Forty-eight hours after chemical treatment cells are fixed by direct addition of 100 ul of warm (37C) Dulbecco's phosphate buffered saline (DPBS) fixative solution containing 8% paraformaldehyde, 8% sucrose, and 0.1% of 3 mg/ml Hoechst 33342 into each well. Primary antibodies are prepared by dilution in Immunocytochemical Staining Buffer (ISB), 10X Dulbecco's PBS, 0.1% Saponin, 5% Bovine Serum Albumin, 0.5% NaN3 (Sodium Azide) and betaIII-tubulin (rabbit anti-betaIII-tubulin, 1:800) followed by Alexa Fluor-488 secondary (1:500) to label neuronal cell bodies and neurites. A Cellomics ArrayScan VTi HCS Reader is used for automated image acquisition and analysis of neurite outgrowth.

SMILES | outcome | AC50
CCOc1ccc(C(C)(C)COCc2cccc(Oc3ccccc3)c2)cc1 | inactive | 
FC(F)(F)C(F)(C(F)(F)F)C(F)(F)C(F)(F)CC1CO1 (stereo not given) | inactive | 
O=C(O)C=CC(F)(C(F)(F)F)C(F)(F)F | inactive | 
O=C(O)C(F)(F)OC(F)(F)C(F)(F)OC(F)(F)F | inactive | 
OCC(F)(F)OC(F)(F)C(F)(F)OC(F)(F)C(F)(F)OC(F)(F)F | inactive | 
CCOP(=S)(OCC)SCSCC | inactive | 
O=C(O)C(F)(OC(F)(F)C(F)(F)C(F)(F)F)C(F)(F)F (stereo not given) | inactive | 
CO/N=C(/C(=O)OC)c1ccccc1COc1ccccc1C |  | 28.7 µM (active)
O=C(O)C(F)(F)OC(F)(F)C(F)(F)OC(F)(F)C(=O)O | inactive | 
C=CC(=O)OCC(F)(F)C(F)F | inactive | 
